Here are results for 40 compounds from PubChem BioAssay (NCI).

The panel holds about 83,000 compounds, 20% with a hit somewhere; the sample as a whole holds those more often.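 Treatment: one concentration, 48 hours, 96-well format. Scoring: percent growth, with anything below 10 considered active.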 Unmarked numbers belong to inactive results. Calls of active or inactive are those of the source.

In the test the test system is HL-60(TB) leukemia. Nature of the test: NCI-60 one-dose screen, 48 h (100 = growth as untreated, 0 = no growth, -100 = all killed). The following applies: 10 µM unless noted.
Consider `CNCc1cccc2c1OCCCCCCC(C)(O)CC(C)(C)S(=O)(=O)c1ccc(cc1)-c1cnc(N)c(n1)C(=O)N2` (stereo not given), for which the growth was -44.1% (active).
The figure for `Clc1ccc(-c2cn3cc(Cc4ccc(Cl)c(Cl)c4)sc3n2)cc1` is 80.3%; for `C/C(=N\O)[C@H]1C[C@]23CC[C@]4(C)[C@H](CC[C@@H]5[C@@]6(C)CC/C(=N/O)C(C)(C)[C@@H]6CC[C@]54C)[C@H]2[C@H](C)C1(C)OC3` it is 121%; for `CCOC(=O)c1c(N)c(C#N)cn1Cc1ccc(Cl)cc1Cl` it is 60.6%.
Under `CCNC(=O)Oc1ccc(/C(=C(/C)c2ccc(Cl)cc2)c2ccc(OCCN3CCCC3)cc2)cc1` stands 56.2%; under `CS(=O)(=O)c1nccc(-c2c(-c3cccc(OCc4ccc(Cl)c(C(F)(F)F)c4)c3)nc3sccn23)n1`, 12.5%.
With `O=C(Nc1ccc(N=Cc2c(O)[nH]c3ccccc23)cc1)Nc1ccc(S(=O)(=O)Nc2ncccn2)cc1`, the growth is 117%.
Under `COc1cc(/C=C/C(=O)c2ccc(N3CCN(C)CC3)cc2)ccc1F` stands 50%; under `COc1ccc(NC2=C(Cl)C(=O)C(C)=C(C)C2=O)cc1`, 37.4%.
The figure for `CCOC(=O)c1cccc(NC2=C(Cl)C(=O)c3nc(C)ccc3C2=O)c1` is 42%.
The figure for `CSc1ccc(/C(=N/N=C(N)N)c2ccc(F)cc2)cc1` is -31.7% (active); for `O=S(=O)(Oc1ccc(-c2nnc(Nc3ccccc3)s2)cc1)C(F)(F)C(F)(F)C(F)(F)C(F)(F)C(F)(F)C(F)(F)F` it is 70.6%; for `COc1cc(/C=N/NC(=O)c2cn(C3CC3)c3c(OC)c(N4CC5CCCNC5C4)c(F)cc3c2=O)ccc1O` (stereo not given) it is -40.3% (active).
With `O=c1nc(Nc2ccc([N+](=O)[O-])cc2O)sc2ccccc12`, the growth is -13.3% (active).
`CC(C)=CCC[C@](C)(O)[C@H]1CC[C@]2(C)[C@@H]1CC[C@@H]1[C@@]3(C)CC[C@H](N)C(C)(C)[C@@H]3CC[C@]12C`: the growth is -24.1% (active).
The figure for `C#Cc1nc(/C=C/CCCCCCC(=O)NO)cs1` is -64.8% (active); for `ClC(Cl)c1nc(-c2cccs2)n2nc(-c3ccccc3)cc2n1` it is 0.604% (active).
Under `COC(=O)c1[nH]nc2c1C1(C(=O)N(C)c3ccccc31)C(C#N)=C(N)O2` (stereo not given) stands 107%.
Under `CN1CCN(c2ccc(Nc3nc(NCCNS(=O)(=O)c4ccc5ccccc5c4)c4sccc4n3)cc2)CC1` stands -29.5% (active).
For the compound `O=S(=O)(Oc1ccc(-c2cn3ccoc3n2)cc1)C1CCCCC1`, the growth is 90.2%.
Under `O=c1oc2ccc(-c3ccc(F)cc3F)cc2c(=O)n1-c1ccc(F)c(F)c1` stands -18.9% (active); under `CN1CCN(CCCCCC(=O)Nc2nc(-c3cccc(NS(=O)(=O)c4cccc5c(N(C)C)cccc45)c3)cs2)CC1`, 75.1%; under `Cc1ccc2c(c1)C(=O)/C(=C/c1cccc(F)c1)S2`, 98.9%.
For `Cc1ccc2sc3c(c2c1)OC(N)=C(C#N)C3c1cccc(F)c1` (stereo not given), the growth is -0.493% (active).
The figure for `Cc1[nH]nc2ccc(-c3nc4cnc(N5CCN(C)CC5)cn4c3Nc3ccc(F)cc3Br)cc12` is -29.6% (active); for `O=C(CSc1nc2ccccc2c(=O)n1-c1ccc(Cl)cc1)N/N=C/c1ccc(Oc2ccc(Cl)cc2)cc1` it is 111%.
Under `C#CCN(C)CCCOc1ccc(NCc2ccc(/C=C/C(=O)NO)cc2)cc1Cl` stands 6.07% (active); under `NS(=O)(=O)c1ccc(Nc2nc(N/N=C/c3ccc(F)cc3)nc(Nc3ccccc3)n2)cc1`, 60.4%.
Under `COC(=O)c1ccc(NC(=S)N2CCc3ccc([N+](=O)[O-])cc3C2)cc1O` stands 97.7%; under `O=C1Nc2ccccc2Oc2ccc(S(=O)(=O)CC3CO3)cc21` (stereo not given), 0.252% (active); under `CCN1CCN(/C(=N\c2sc(-c3ccccc3)nc2-c2ccccc2)c2ccccc2)CC1`, 50.9%.
With `Cc1ccc(NC(=O)c2ccc(CN3CCN(C)CC3)c(C(F)(F)F)c2)cc1Oc1ccc(-c2[nH]nc3ncnc(N)c23)cc1`, the growth is 113%.
`Nc1cc(F)ccc1NC(=O)c1ccc(NC(=O)C/C=C/c2cccnc2)cn1`: the growth was 11.3%.
Under `COc1ccc2oc3c4[nH]c5ccccc5c4c4c(c3c2c1)C(=O)N(O)C4=O` stands 102%; under `CN(c1ccc(Cl)cc1)S(=O)(=O)c1ccc(-c2cnc(C3CC3)o2)cc1`, -15.9% (active); under `COc1ccc(-c2nc3ccc(-c4nnc(SCC(=O)Nc5ccc(C(=O)/C=C/c6ccc(Cl)cc6)cc5)o4)cc3[nH]2)cc1`, 94.1%.
The figure for `C=C(C)[C@@H]1CC[C@]2(C(=O)NC3CCCCC3)CC[C@]3(C)[C@H](CC[C@@H]4[C@@]5(C)CC[C@H](N)C(C)(C)[C@@H]5CC[C@]43C)[C@@H]12` is 74.5%; for `Cc1ccc(NC(=O)c2ccc(CN3CCN(C)CC3)cc2)cc1Oc1ccc(-c2[nH]nc3ncnc(N)c23)cc1` it is 126%; for `C#C[C@]1(O)CC[C@H]2[C@@H]3CC=C4c5sc(Nc6ccncc6)nc5CC[C@]4(C)[C@H]3CC[C@@]21C` it is -24% (active).
Under `O=C(CCCCCCN1CC(=O)N2[C@@H](c3ccccc3)c3[nH]c4ccccc4c3C[C@H]2C1=O)NO` stands 28.5%.
